Bioassay records as filed in PubChem.
NS1 inh: qHTS Assay for Inhibitors of Influenza NS1 Protein Function | Potency, µM (top dose mostly 46.1 µM), for inactives: at the top dose activity, positive = more growth | 270,000 compounds, 0.4% hits; further: potency means the concentration at half of the fitted maximal effect; actives are rising curves; nearly all actives have a fitted effect of over 50% in size
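S. cerevisiae expressing influenza A NS1, grown in glucose, washed, then diluted 1:100 into pH 6.0 -URA galactose medium with 23 nl compound. Growth recovery read as OD600; NS1-free strain serves as control.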
SARS PLP yeast: qHTS of Yeast-based Assay for SARS-CoV PLP; S. cerevisiae expressing SARS-CoV PLpro, growth rescue; Potency, µM (doses to about 32.9 µM), without a hit: top-dose activity, positive = growth rescue, usual class: activators; 330,000 compounds, 0.19% hits; AID 485353, 2010; further: potency means the concentration at half of the fitted maximal effect; 0% is about no effect; nearly all actives have a fitted effect of over 55% in size
Pf growth 96h: Primary qHTS for delayed death inhibitors of the malarial parasite plastid, 96 hour incubation; P. falciparum luciferase reporter growth, 96 h; Potency, µM (titrated, usually from 28.7 µM), for inactives: at the highest dose activity change, negative = inhibition, usual class: inhibitors; 320,000 compounds, 6.9% hits; active means well fitted inhibition curve with a large enough effect; inconclusive means small, poorly fitted or top-dose-only effect, or another doubt; inactive means no such curve, though single readings can be large or run the other way; further: potency means the concentration at half of the fitted maximal effect; on the % scale 0 is the no-effect control and ±100 the full control effect
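Erythrocytes infected with luciferase-expressing P. falciparum were dispensed at 2% hematocrit and 0.05% parasitemia (final), then incubated with compounds 96 hours at 37 C in 5% CO2. Luminescence after detection reagent addition reported growth.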
CHX counter: Cycloheximide Counterscreen for Small Molecule Inhibitors of Shiga Toxin | AID 2314, 2010 | 300,000 compounds, 12% hits | cell reporter, cycloheximide protein synthesis inhibition counterscreen | max response, %; in the data active means max response mostly above about 13%, no sharp cut-off; inactive means mostly below about 14%; further: read at 38.3 µM for the half of the compounds with a filed dose; 0% is about no effect
Pf growth 48h: Primary qHTS for delayed death inhibitors of the malarial parasite plastid, 48 hour incubation. 310,000 compounds, 5.9% hits. AID 504832, 2011. P. falciparum luciferase growth in erythrocytes, 48 h. Potency, µM (highest dose often 28.7 µM), without a hit: at the highest dose activity change, negative = inhibition, actives largely listed as inhibitors; active means well fitted inhibition curve with a large enough effect; inconclusive means small, poorly fitted or top-dose-only effect, or another doubt; inactive means no such curve, though single readings can be large or run the other way; further: potency means the concentration at half of the fitted maximal effect; on the % scale 0 is the no-effect control and ±100 the full control effect
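Luciferase-expressing parasites in RBCs, 2% Hct / 0.1% parasitemia final; RPMI 1640 + 0.5% Albumax; 37 C, 5% CO2, one generation; luminescence read-out, lower signal = inhibition.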
Shiga toxin inh: A qHTS for Small Molecule Inhibitors of Shiga Toxin; Vero cells, Shiga toxin protein synthesis inhibition reporter; inhibition, % at 38.7 µM; 290,000 compounds, 9.2% hits; AID 2315, 2010; in the data active means inhibition mostly above about 28%, no sharp cut-off; inactive means mostly below about 43%; further: 0% is about no effect
* marks the source's active call; other numbers are inactive results; ? = inconclusive; . = not tested or not shown. This is a sample that favours compounds with a hit; in the whole collection about 21% have one here. Unless noted, the call rests on the fitted dose curve.

SMILES | NS1 inh | SARS PLP yeast | Pf growth 96h | CHX counter | Pf growth 48h | Shiga toxin inh
O=C(CN1C(=O)COc2ccccc21)NCCCN1CCN(Cc2ccccc2)CC1 | -1% | ? | 0.37µM* | -2 | 10% | 1
Cc1ccc(/C=C2\SC(=O)N(CCNC(=O)C3CSC4(C)CCC(=O)N34)C2=O)cc1 (stereo not drawn) | . | -3% | ? | . | ? | .
CCCc1cc(C(=O)Nc2ccccc2C(=O)OC)no1 | -16% | -2% | 12µM* | -3 | 4% | 12
Cc1cc(N2C(=O)NC(=O)CC2C)c(C)cc1C(C)C (stereo not drawn) | 5% | 7% | -18% | -4 | 12% | -3
CNC(=S)N/N=C/c1c(C)cccc1Cl | -3% | 2% | 13µM* | -1 | 8% | -18
CCN(Cc1ccccc1)C(=O)COC(=O)c1cc(S(=O)(=O)Nc2ccccc2OC)ccc1O | . | 2% | . | . | . | .
CCOC(=O)COn1c(=O)c(-c2cc3ccccc3o2)[n+]([O-])c2ccccc21 | -46% | -6% | 146% | 72* | 160% | 172*
CC(c1ccccc1)C(NC(=O)OCC1c2ccccc2-c2ccccc21)C(=O)O (stereo not drawn) | . | -1% | 61% | . | 18% | .
COCCNC(=O)c1cc(-c2ccccc2)n(CC2CC(c3ccc(OC)cc3)=NO2)n1 (stereo not drawn) | . | 4% | ? | . | -29% | .
Cc1cccnc1NC(=O)Cn1nc(-c2ccccc2)oc1=S | -4% | -12% | 68% | 40* | 167% | 89*
CC(Nc1ccc2ccccc2c1)C(=O)N/N=C/c1ccncc1 (stereo not drawn) | . | 0% | -24% | . | ? | .
Cc1cccc(NS(=O)(=O)c2ccc(C3CCCCC3)cc2)n1 | -97% | -16% | . | -1 | 9.3µM* | 16
COc1ccc(NC(=O)[C@H](CCS(C)(=O)=O)N2Cc3ccccc3C2=O)c(OC)c1 | -3% | -7% | 9.3µM* | -6 | . | -4
CC(=O)c1ccc(C(=O)N2CCC(n3nccc3NC(=O)C3CC3)CC2)cc1 | 7% | 2% | -24% | -1 | -17% | -16
COc1cc(SC)ccc1C(=O)NC1CCCc2ccccc21 (stereo not drawn) | 1% | -3% | -26% | 8 | -4% | -2
CC1CCC(C#N)(N(C)C(=O)CSc2nnc(C3CC3)n2C2CC2)CC1 (stereo not drawn) | . | 1% | ? | . | ? | .
Cc1cccc(Oc2coc3cc(OC(=O)c4cc5ccccc5oc4=O)ccc3c2=O)c1 | -6% | -9% | 69% | 40* | 28% | 38
Cc1ccc(-c2nc(CS(=O)CC(=O)NCCC(C)C)c(C)o2)cc1 (stereo not drawn) | ? | 1% | ? | -4 | . | -15
CCC1CCCCN1C(=O)CCCOc1ccccc1 (stereo not drawn) | -1% | 8% | 89% | 44* | . | 47
CCN(CC)C(=O)CC(c1cc(OC)c(OC)c(OC)c1)c1c(OC)cc(OC)c2c(-c3ccccc3)cc(=O)oc12 (stereo not drawn) | -10% | 1% | 4.1µM* | 22 | 4.7µM* | 4
Cc1ccc(-c2nnc(NCc3nc4ccccc4[nH]3)c3ccccc23)cc1S(=O)(=O)N1CCOCC1 | ? | 21% | 2.6µM* | -4 | 12µM* | -8
COc1ccc([C@H]2CC(=O)C=C(c3ccc(SC)cc3)C2)cc1 | . | 9% | 58% | . | -5% | .
C=CCn1c(SCC(=O)Nc2cccc(OC)c2)nnc1-c1cccnc1 | -12% | 0% | ? | 19* | 0% | -48
COc1ccc(NC2=CC(=O)CC(c3ccccc3)C2)cc1 (stereo not drawn) | 5% | 0% | 19% | 22* | ? | -8
COc1cccc(C2=NOC(C(=O)N3CCN(C(=O)c4ccco4)CC3)C2)c1 (stereo not drawn) | 5% | 5% | 4% | -2 | 11% | 23
SMILES | NS1 inh | SARS PLP yeast | Pf growth 96h | CHX counter | Pf growth 48h | Shiga toxin inh
COc1ccc(-c2nc(C)c(C(C)=O)n2O)cc1 | -13% | -9% | 4.7µM* | 15 | 10% | 1
CC(C)c1ccc(/C(C(=O)O)=C(\O)C(=O)O)cc1 | -2% | . | . | . | . | .
CCN(CC)C(=O)c1ccc(NC(=O)Nc2ccccc2F)cc1 | . | -27% | 414% | 16* | 253% | 40
CCN(C(=O)CN1C(=O)NC2(CCCc3ccccc32)C1=O)c1ccc(F)cc1 (stereo not drawn) | . | 4% | ? | . | ? | .
O=C(Nc1ccc2nsnc2c1)c1ccc2c(c1)OCO2 | -2% | -3% | ? | 32* | 171% | 64*
CCOC(=O)C1=C(COC(=O)COc2ccc(C#N)cc2)NC(=O)NC1C (stereo not drawn) | -2% | 5% | 0% | -1 | 11% | 7
CCOc1ccc(OCCNCc2ccc(OC(C)C(=O)N(C)C)c(OCC)c2)cc1 (stereo not drawn) | -1% | 2% | -9% | -2 | . | -5
CCOc1ccc(C(C(=O)NCC2CCCO2)N(Cc2cccc(OC)c2)C(=O)c2snc(C(N)=O)c2N)cc1 (stereo not drawn) | -9% | -4% | ? | -4 | 13µM* | -6
Cc1ccc(C)c(S(=O)(=O)N2CCN(C(=O)[C@@H]3CCCN3C(=O)c3cccs3)CC2)c1 | . | 1% | -1% | . | ? | .
CCN(CC)c1ccc(C=Nc2ccc(C)cc2)c(O)c1 | 1% | -6% | 11% | 1 | 5% | 6
Cc1ccc(S(=O)(=O)Nc2ccccc2C(N)=O)cc1 | 4% | . | ? | 8 | 2% | 93
COc1cc2cc(C(=O)N/N=C/c3ccccc3Cl)[nH]c2cc1OC | 2% | -2% | ? | 1 | ? | -10
Cc1ccc2oc(-c3cccc(NC(=S)NC(=O)c4cccs4)c3)nc2c1 | 3% | 4% | -21% | 41* | 141% | 24*
CCn1c(-c2cc(-c3ccc(C)c(C)c3)nc3ccccc23)n[nH]c1=S | 5% | -2% | 3.7µM* | 26* | 4.1µM* | 81*
Cc1ccc2nc(CSc3nnc(Nc4ccccc4C)s3)cc(=O)n2c1 | 1% | 10% | ? | -1 | ? | -6
CN(C)c1cccc(C(=O)N(Cc2ccccc2)Cc2ccccc2)c1 | -72% | -12% | 10µM* | 1 | -12% | -3
CC(=O)Nc1cccc(C(=O)OCC(=O)NNC(=O)c2ccc([N+](=O)[O-])cc2)c1 | . | 2% | 23% | . | -9% | .
COc1ccc(OCCCC(=O)Nc2nc(-c3ccccn3)cs2)cc1 | 3% | 5% | ? | 4 | ? | 8
C=C(C)CNC(=S)N/N=C(\C)c1ccc(OC)cc1 | -17% | -29% | -32% | 6 | 13µM* | 9
CCOc1ccc(N(CC)C(=O)c2cn(CC)c(=O)c3cc(OC)c(OC)cc23)cc1 | 8% | 0% | -3% | -4 | . | -8
CCn1nc(C)c(/C=N/NC(=O)c2nc3nc(C)cc(C)n3n2)c1C | 5% | 0% | 22% | 0 | 9% | 15
O=C(O)c1ccc(/C=N/NC(=S)NC2CCCCC2)cc1 | 4% | 1% | 84% | 18 | 75% | 34
Cc1sc2nc3n(c(=O)c2c1C)CCCCC3 | -15% | -9% | ? | 8 | 17% | 13
